Laboratory results reported in the supplement of paper PMC12669032.

Columns and labels:
Assay in all cases: growth AUC relative to DMSO control (median of replicates) (fraction); higher = more growth (less inhibition), active = hit call of the paper
Settings in all cases: 20 µM; 24 h;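 active = AUC reduced over 20% with Padj below 0.05 in at least 2 of 3 replicates; inactive = otherwise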
[1] = test system: Akkermansia muciniphila
How it was run: (§1)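 Area under the growth curve was normalised to the plate median of solvent-only wells, or to row and column medians on the industrial chemical plate. Growth curves came from anaerobic gut bacterial monocultures in mGAM at 37 °C, seeded at OD600 0.05 with 20 µM compound (1% DMSO), and read at OD600 hourly for 24 h with the minimum OD set to 0. The value is the median of three biological replicates grown on separate days.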

[2] = test system: Bacteroides caccae
How it was run: as §1

[3] = test system: Bacteroides clarus
How it was run: as §1

[4] = test system: Bacteroides dorei
How it was run: as §1

[5] = test system: Bacteroides stercoris
How it was run: as §1

[6] = test system: Bacteroides thetaiotaomicron
How it was run: as §1

[7] = test system: Bacteroides uniformis
How it was run: as §1

[8] = test system: Bifidobacterium longum subsp. longum
How it was run: as §1

[9] = test system: Clostridium difficile
How it was run: as §1

[10] = test system: Collinsella aerofaciens
How it was run: as §1

[11] = test system: Coprococcus comes
How it was run: as §1

[12] = test system: Escherichia coli ED1a
How it was run: as §1

[13] = test system: Escherichia coli IAI1
How it was run: as §1

[14] = test system: Eubacterium rectale
How it was run: as §1

[15] = test system: Fusobacterium nucleatum subsp. animalis
How it was run: as §1

[16] = test system: Lactobacillus gasseri
How it was run: as §1

[17] = test system: Lactobacillus paracasei
How it was run: as §1

[18] = test system: Odoribacter splanchnicus
How it was run: as §1

[19] = test system: Parabacteroides distasonis
How it was run: as §1

[20] = test system: Parabacteroides merdae
How it was run: as §1

Measured: growth AUC

Br[C@@H]1CC[C@@H](Br)[C@@H](Br)CC[C@H](Br)[C@H](Br)CC[C@H]1Br
inactive: [1] 1.04 | [2] 0.941 | [3] 1 | [4] 0.985 | [5] 1 | [6] 0.978 | [7] 0.977 | [8] 0.979 | [9] 1 | [10] 0.815 | [11] 0.975 | [12] 0.944 | [13] 0.968 | [14] 1.08 | [15] 1.03 | [16] 0.91 | [17] 0.872 | [18] 0.992 | [19] 0.825 | [20] 1

CCc1cccc(C)c1N(COC(C)C)C(=O)CCl
inactive: [1] 1.07 | [2] 1 | [3] 1.01 | [4] 1.03 | [5] 0.998 | [6] 0.993 | [7] 1.04 | [8] 1.02 | [9] 0.956 | [10] 1.03 | [11] 1.03 | [12] 1.05 | [13] 1.01 | [14] 1.04 | [15] 0.961 | [16] 0.99 | [17] 1.07 | [18] 1.1 | [19] 1.04 | [20] 0.982

COC(=O)Nc1ccc(Cl)c(Cl)c1
inactive: [1] 0.817 | [2] 0.99 | [3] 0.96 | [4] 0.969 | [5] 0.95 | [6] 0.966 | [7] 0.966 | [8] 0.84 | [9] 0.978 | [10] 1.02 | [11] 0.987 | [12] 0.999 | [13] 0.939 | [14] 0.973 | [15] 0.926 | [16] 1.15 | [17] 1.08 | [18] 0.974 | [19] 0.986 | [20] 0.956

NC(=O)Cc1cccc2ccccc12
inactive: [1] 1.01 | [2] 1 | [3] 1.03 | [4] 0.988 | [5] 1.15 | [6] 1.03 | [7] 1.01 | [8] 0.977 | [9] 1.01 | [10] 0.981 | [11] 1.04 | [12] 0.99 | [13] 1.01 | [14] 0.994 | [15] 1.06 | [16] 1.04 | [17] 1.01 | [18] 0.992 | [19] 1.01 | [20] 1.01

COc1ccc(Cl)c(Cl)c1Cl
inactive: [1] 0.963 | [2] 1.03 | [3] 1.01 | [4] 1.02 | [5] 0.971 | [6] 0.991 | [7] 1 | [8] 0.986 | [9] 0.964 | [10] 1.01 | [11] 0.994 | [12] 0.983 | [13] 1.02 | [14] 0.966 | [15] 0.982 | [16] 1.01 | [17] 0.993 | [18] 1.01 | [19] 1.04 | [20] 0.961

O=C(NCc1ncc(C(F)(F)F)cc1Cl)c1c(Cl)cccc1Cl
inactive: [1] 0.937 | [2] 0.973 | [3] 0.967 | [4] 0.975 | [5] 1.17 | [6] 0.95 | [7] 1.02 | [8] 1.04 | [9] 1 | [10] 0.987 | [11] 1.03 | [12] 0.963 | [13] 1.03 | [14] 0.98 | [15] 1.01 | [16] 1.04 | [17] 0.981 | [18] 0.938 | [19] 0.971 | [20] 0.979

COC(=O)COc1ccc(Cl)cc1C
inactive: [1] 0.917 | [2] 1.04 | [3] 0.986 | [4] 1.01 | [5] 1.03 | [6] 1.01 | [7] 1.01 | [8] 0.805 | [9] 0.989 | [10] 1.01 | [11] 1.04 | [12] 0.969 | [13] 1.01 | [14] 0.979 | [15] 1.03 | [16] 1.01 | [17] 1.03 | [18] 1.01 | [19] 1.01 | [20] 1.03

CCCCCCC(C)OC(=O)COc1nc(F)c(Cl)c(N)c1Cl (stereo not given)
inactive: [1] 0.94 | [2] 0.885 | [3] 0.874 | [4] 1 | [5] 0.699 | [6] 0.97 | [7] 0.874 | [8] 0.848 | [9] 0.952 | [10] 0.928 | [11] 0.928 | [12] 1 | [13] 1.01 | [14] 0.875 | [15] 0.935 | [16] 0.967 | [17] 0.942 | [18] 1.04 | [19] 0.919 | [20] 0.891

Cn1cc(C(=O)Nc2ccccc2-c2cc(F)c(F)c(F)c2)c(C(F)F)n1
inactive: [1] 0.832 | [2] 0.995 | [3] 0.937 | [4] 0.972 | [5] 0.931 | [6] 0.93 | [7] 0.984 | [8] 0.919 | [9] 0.98 | [10] 0.987 | [11] 0.97 | [12] 0.985 | [13] 0.987 | [14] 0.937 | [15] 0.873 | [16] 0.995 | [17] 0.943 | [18] 0.964 | [19] 0.916 | [20] 0.937

COC1CCC2(CC1)NC(=O)C(O)(c1cc(C)ccc1C)C2=O (stereo not given)
inactive: [1] 1 | [2] 0.984 | [3] 1.02 | [4] 1.03 | [5] 1.15 | [6] 1.01 | [7] 1.02 | [8] 1.05 | [9] 1.02 | [10] 0.981 | [11] 1.03 | [12] 1.01 | [13] 1.02 | [14] 1.1 | [15] 1.16 | [16] 1.02 | [17] 1.06 | [18] 1.06 | [19] 1.02 | [20] 1.06

COC(=O)CCCOc1ccc(Cl)cc1Cl
inactive: [1] 1.01 | [2] 0.964 | [3] 1.02 | [4] 0.922 | [5] 0.997 | [6] 1.01 | [7] 0.945 | [8] 1.04 | [9] 0.973 | [10] 0.987 | [11] 0.968 | [12] 0.983 | [13] 0.958 | [14] 1.1 | [15] 0.966 | [16] 0.916 | [17] 0.916 | [18] 0.925 | [19] 0.791 | [20] 0.97

NC(Cn1cncn1)C(=O)O (stereo not given)
inactive: [1] 0.948 | [2] 0.985 | [3] 0.992 | [4] 0.983 | [5] 1.01 | [6] 1 | [7] 0.998 | [8] 0.966 | [9] 0.981 | [10] 1.01 | [11] 1.01 | [12] 0.966 | [13] 0.976 | [14] 0.93 | [15] 0.94 | [16] 0.999 | [17] 0.977 | [18] 0.967 | [19] 1.05 | [20] 1.01
